# Results from PubChem BioAssay (EPA / NIEHS).
# Results filed as inconclusive are left out. The source made the active and inactive calls. The calls were made as follows, unless noted: active = hit-call score of the fitted dose curve at least 0.9, where 1 is the maximum; inconclusive = response in the unintended direction; inactive = score below 0.9. Peptide text beside a SMILES is read from it.
# What was measured:
# [1] = Tanguay_ZF_120hpf_MO24: Oregon State University Tanguay Lab 24 Hour Post-fertilization zebrafish Assay for Mortality (AID 2284389; active = hit-call score of the fitted dose curve at least 0.9, where 1 is the maximum; inactive = score below 0.9)
# How it was run: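 Dechorionated wild-type zebrafish embryos, 1 per well, statically exposed from 6 hpf at 28C, 0.64% DMSO final. Mortality scored as binary present/absent at 24 hpf by brightfield microscopy, relative to DMSO.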
# [2] = Tanguay_ZF_120hpf_DP24: Oregon State University Tanguay Lab 24 Hour Post-fertilization zebrafish Assay for Delayed Development (AID 2284390; active = hit-call score of the fitted dose curve at least 0.9, where 1 is the maximum; inactive = score below 0.9)
# How it was run: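 Dechorionated 5D wild-type zebrafish embryos exposed statically from 6 hpf, one per well, 0.64% DMSO final, 28 C, sealed and dark. Developmental progression scored at 24 hpf by brightfield as binary present/absent; dead embryos excluded.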
# [3] = Tanguay_ZF_120hpf_CRAN: Oregon State University Tanguay Lab 120 Hour Post-fertilization zebrafish Assay for Craniofacial Malformation (AID 2284397; active = hit-call score of the fitted dose curve at least 0.9, where 1 is the maximum; inactive = score below 0.9)
# How it was run: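 Dechorionated Tropical 5D wild-type zebrafish embryos, one per well, were statically exposed from 6 to 120 hpf at 28C in 0.64% DMSO, with 5uM trimethyltin chloride as positive control. Craniofacial malformation was scored present/absent by brightfield microscopy, relative to DMSO.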
# [4] = Tanguay_ZF_120hpf_AXIS: Oregon State University Tanguay Lab 120 Hour Post-fertilization zebrafish Assay for Axial Malformation (AID 2284398; active = hit-call score of the fitted dose curve at least 0.9, where 1 is the maximum; inactive = score below 0.9)
# How it was run: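 Dechorionated 5D wild-type zebrafish embryos exposed statically, one per well, from 6 to 120 hpf at 28C, 0.64% DMSO. Axial malformation scored as present/absent by brightfield microscopy at 120 hpf; dead embryos not scored.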
# [5] = Tanguay_ZF_120hpf_MORT: Oregon State University Tanguay Lab 120 Hour Post-fertilization zebrafish Assay for Mortality (AID 2284399; active = hit-call score of the fitted dose curve at least 0.9, where 1 is the maximum; inactive = score below 0.9)
# How it was run: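 Dechorionated wild-type Tropical 5D zebrafish embryos, one per well from 6 hpf, static exposure to 120 hpf at 28C in sealed dark plates, 0.64% DMSO final. Mortality scored as binary by brightfield at 24 and 120 hpf.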
# [6] = Tanguay_ZF_120hpf_EDEM: Oregon State University Tanguay Lab 120 Hour Post-fertilization zebrafish Assay for Edema Malformation (AID 2284400; active = hit-call score of the fitted dose curve at least 0.9, where 1 is the maximum; inactive = score below 0.9)
# How it was run: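 Dechorionated Tropical 5D wild-type embryos, one per well, statically exposed from 6 to 120 hpf at 28C in 0.64% DMSO. Edema scored present/absent by brightfield microscopy at 120 hpf; dead embryos not scored; fit versus DMSO.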
# [7] = Tanguay_ZF_120hpf_BRN: Oregon State University Tanguay Lab 120 Hour Post-fertilization zebrafish Assay for Brain Region Malformation (AID 2284402; active = hit-call score of the fitted dose curve at least 0.9, where 1 is the maximum; inactive = score below 0.9)
# How it was run: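 Dechorionated wild-type Tropical 5D zebrafish embryos exposed statically from 6 to 120 hpf at 28C, one per well, 0.64% DMSO final. Brain malformation scored at 120 hpf by brightfield as present/absent; dead embryos not scored.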
# [8] = Tanguay_ZF_120hpf_TCHR: Oregon State University Tanguay Lab 120 Hour Post-fertilization zebrafish Assay for Touch Responsive (AID 2284403; active = hit-call score of the fitted dose curve at least 0.9, where 1 is the maximum; inactive = score below 0.9)
# How it was run: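 Dechorionated Tropical 5D wild-type zebrafish embryos, one per well from 6 hpf, were statically exposed to 120 hpf at 28 °C (0.64% DMSO). Touch response was scored present/absent at 120 hpf and not scored in dead larvae.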
# SERPINA7 (gene 6906) = test: CCTE_GLTED_hTBG: CCTE's human Thyroxine-binding Globulin (TBG) Inhibition Assay, Great Lakes Toxicology and Ecology Division (GLTED) Lab (AID 2284343);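 also: active chemicals lower fluorescence versus DMSO baseline by displacing probe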
# How it was run: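 Cell-free binding assay in which human TBG is incubated with test chemical for 2 hours and displacement of the fluorescent probe ANSA is read at 380 nm excitation/475 nm emission. Activity is fitted against DMSO as the negative control.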
# [9] = CCTE_Deisenroth_H295R-HTRF_384WELL_ESTRADIOL: CCTE's H295R-HTRF Assay Evaluation of Estradiol Concentration, Deisenroth Lab (AID 2284361; active = hit-call score of the fitted dose curve at least 0.9, where 1 is the maximum; inactive = score below 0.9); settings: actives raise or lower the signal
# How it was run: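 H295R cells exposed 48 h to chemicals at 0.001 - 100 uM final (nine points, triplicate); estradiol in conditioned medium measured by HTRF immunoassay, fitted bidirectionally versus DMSO. Viability by CellTiter-Glo on same plates.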
# [10] = CCTE_Deisenroth_H295R-HTRF_384WELL_TESTOSTERONE: CCTE's H295R-HTRF Assay Evaluation of Testosterone Concentration, Deisenroth Lab (AID 2284373; active = hit-call score of the fitted dose curve at least 0.9, where 1 is the maximum; inactive = score below 0.9); settings: actives raise or lower the signal
# How it was run: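 H295R cells were acclimated 24 h, then exposed 48 h to nine concentrations (0.001–100 uM final) in technical triplicate, n=5. Testosterone in conditioned medium was measured by HTRF (em 620/665 nm). Fitting was bidirectional versus DMSO; CellTiter-Glo viability ran on the same plates.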
# [11] = CCTE_Deisenroth_H295R-HTRF_384WELL_CTOX: Cytotoxicity Assessment in CCTE's H295R-HTRF Assay, Deisenroth Lab (AID 2284380)
# How it was run: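 H295R adrenocortical carcinoma cells plated 24 h, then exposed 48 h to nine-point series 0.001–100 uM final, triplicate, n=5. ATP measured by CellTiter-Glo 2.0 luminescence on same plates after medium collection; loss versus DMSO.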
# [12] = CCTE_Mundy_HCI_iCellGluta_NOG_NeuronCount: CCTE's Neurite Outgrowth Assay in iCellGluta cells for Neuron Count, Mundy Lab (AID 2284340);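 also: cells fixed about 48 h after compound addition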
# How it was run: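 Neuron count read by automated high-content imaging of Hoechst 33342 and betaIII-tubulin/Alexa Fluor-488 labelling in human iPSC glutamatergic neurons. Activity fitted relative to DMSO.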
# [13] = CCTE_Mundy_HCI_iCellGluta_NOG_NeuriteCount: CCTE's Neurite Outgrowth Assay in iCellGluta cells for Neurite Count, Mundy Lab (AID 2284342);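 also: chemical exposure about 48 hours starting 2 hours after plating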
# [14] = IUF_NPC1_cytotoxicity_72hr: Cytotoxicity Assessment at 72 hours in the Leibniz Research Institute for Environmental Medicine (IUF) Neural Progenitor Cell Proliferation Assay (NPC1) (AID 2284332);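 also: rising LDH signal means more cytotoxicity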
# How it was run: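 Single human fetal cortex neural progenitor spheres (GW 16-19, 0.25-0.35 mm) in EGF/FGF proliferation medium were exposed to compound for 72 h at 37C without renewal. Medium LDH release was read as resorufin fluorescence and fitted as gain-of-signal.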
# [15] = TAMU_PeakParms_SingleDonor1434_Asystole: Texas A&M University (TAMU) 1.5-hr Human Induced Pluripotent Stem Cell (iPSC)-derived Cardiomyocytes Calcium (Ca+2) Flux Assay for Cardiotoxicity: Asystole (quiescence of beating) (AID 2284328)
# How it was run: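 Average Ca2+-flux peak frequency (beats/s) was recorded in single-donor iPSC-derived cardiomyocytes after 90 min exposure (0.2–100 uM final, 0.5% DMSO). Asystole POD set as EC95 against DMSO, no preprocessing.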
# [16] = tested on: Brachyury (BRA) Protein Expression, Deisenroth Lab, TBXT (gene 6862); test: CCTE_Deisenroth_DEVTOX-GLR_legacy_Bra: (Legacy) CCTE's DevTox GLR-Endo Assay Evaluation of Brachyury (BRA) Protein Expression, Deisenroth Lab (AID 2284329; active = hit-call score of the fitted dose curve at least 0.9, where 1 is the maximum; inactive = score below 0.9)
# How it was run: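 Human pluripotent RUES2-GLR line was exposed twice during 48 h differentiation to a 10-point series, 1 nM - 200 uM. Fraction of Bra-positive cells was scored by imaging against pluripotent baseline and fitted after 0.2% DMSO subtraction.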
# [17] = CCTE_Deisenroth_DEVTOX-GLR_legacy_CellCount: (Legacy) Viability Assessment in CCTE's DevTox GLR-Endo Assay, Deisenroth Lab (AID 2284331; active = hit-call score of the fitted dose curve at least 0.9, where 1 is the maximum; inactive = score below 0.9); settings: actives raise or lower the signal
# How it was run: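 Human pluripotent RUES2-GLR cells differentiated 48 h with two 24-h-interval exposures, 10-point 1 nM–200 uM series, 0.2% DMSO. Fixed nuclei counted by high-content imaging (5 fields/well); bidirectional fit vs DMSO, n≥4.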
# [18] = tested on: SRY-box transcription factor 17 (SOX17) Protein Expression, Deisenroth Lab, SOX17 (gene 64321); test: CCTE_Deisenroth_DEVTOX-GLR_legacy_Sox17: (Legacy) CCTE's DevTox GLR-Endo Assay Evaluation of SRY-box transcription factor 17 (SOX17) Protein Expression, Deisenroth Lab (AID 2284341; active = hit-call score of the fitted dose curve at least 0.9, where 1 is the maximum; inactive = score below 0.9); settings: actives raise or lower the signal
# How it was run: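 RUES2-GLR human pluripotent cells differentiated toward endoderm for 48 h, dosed twice at 24 h intervals (1 nM–200 uM, 10 points). Imaging gives % SOX17+ cells (intensity >5x BMAD above pluripotent control median); bidirectional fit versus 0.2% DMSO.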
# [19] = tested on: SRY-box transcription factor 2 (SOX2) Protein Expression, Deisenroth Lab, SOX2 (gene 6657); test: CCTE_Deisenroth_DEVTOX-GLR_legacy_Sox2: (Legacy) CCTE's DevTox GLR-Endo Assay Evaluation of SRY-box transcription factor 2 (SOX2) Protein Expression, Deisenroth Lab (AID 2284346; active = hit-call score of the fitted dose curve at least 0.9, where 1 is the maximum; inactive = score below 0.9)
# How it was run: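 hPSC RUES2-GLR, 384-well; 24 h seed → 48 h endoderm differentiation, 2 doses q24h, 1 nM–200 uM. Fix, nuclear dye, 5 fields/well. Sox2+ cells/cell count; cell positive if >5x BMAD over endoderm ctrl; gain direction vs DMSO.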
smiles,measurement,setting,value
C[N+](C)(C)CCCNS(=O)(=O)C(F)(F)C(F)(F)C(F)(F)C(F)(F)C(F)(F)C(F)(F)C(F)(F)C(F)(F)F,outcome,[1],inactive
same,AC50,[2],89.2 µM (active)
same,AC50,[3],70.4 µM (active)
same,outcome,[4],inactive
same,outcome,[5],inactive
same,AC50,[6],67.1 µM (active)
same,outcome,[7],inactive
same,outcome,[8],inactive
COc1ccc(-c2coc3cc(O)cc(O)c3c2=O)cc1,AC50,SERPINA7 (gene 6906),23 µM (active)
O=C(Oc1ccccc1)c1ccccc1O,AC50,SERPINA7 (gene 6906),2.52 µM (active)
CCCCOCCOC(=O)COc1ccc(Cl)cc1Cl,AC50,SERPINA7 (gene 6906),12.7 µM (active)
C=C[C@@]1(C)CC(=O)[C@]2(O)[C@@]3(C)[C@@H](O)CCC(C)(C)[C@@H]3[C@H](O)[C@H](OC(C)=O)[C@@]2(C)O1,AC50,[9],3.68 µM (active)
same,AC50,[10],566 nM (active)
same,outcome,[11],inactive
O=C(O)C(F)(F)C(F)(F)C(F)(F)C(F)(F)C(=O)O,outcome,[12],inactive
same,outcome,[13],inactive
same,outcome,[1],inactive
same,outcome,[2],inactive
same,outcome,[3],inactive
same,outcome,[4],inactive
same,outcome,[5],inactive
same,outcome,[6],inactive
same,outcome,[7],inactive
same,outcome,[8],inactive
COc1ccc(C(=O)c2ccccc2)c(O)c1,AC50,SERPINA7 (gene 6906),7.45 µM (active)
Cc1ccc([N+](=O)[O-])cc1N,AC50,SERPINA7 (gene 6906),50 µM (active)
CCCCNS(=O)(=O)c1ccc(C)cc1,AC50,SERPINA7 (gene 6906),21.4 µM (active)
O=S(=O)(O)c1ccc(N=Nc2c(O)ccc3ccccc23)cc1,AC50,SERPINA7 (gene 6906),19 µM (active)
O=C(OCCc1ccccc1)c1ccccc1,AC50,SERPINA7 (gene 6906),22.6 µM (active)
Cc1c(C(=O)c2c[nH]n(C)c2=O)ccc(S(C)(=O)=O)c1C1=NOCC1,outcome,[14],inactive
same,outcome,[12],inactive
same,outcome,[13],inactive
CC(CCC(=O)O)(c1ccc(O)cc1)c1ccc(O)cc1,AC50,SERPINA7 (gene 6906),37.7 µM (active)
Oc1ccccc1Cc1ccccc1O,AC50,SERPINA7 (gene 6906),8.67 µM (active)
CC(C)(c1ccccc1)c1ccc(Nc2ccc(C(C)(C)c3ccccc3)cc2)cc1,AC50,SERPINA7 (gene 6906),25.2 µM (active)
CCCCCCCCCCCCc1ccc(O)cc1,AC50,SERPINA7 (gene 6906),6.15 µM (active)
CCOC(=O)C1=NOC(c2ccccc2)(c2ccccc2)C1,AC50,SERPINA7 (gene 6906),2.68 µM (active)
Cc1noc(NS(=O)(=O)c2ccc(N)cc2)c1C,outcome,[13],inactive
N#Cc1ccc(C(c2ccc(C#N)cc2)n2cncn2)cc1,outcome,[9],inactive
same,outcome,[10],inactive
same,outcome,[11],inactive
CCCCNS(=O)(=O)c1ccccc1,outcome,[14],inactive
same,outcome,[12],inactive
same,outcome,[13],inactive
CC1=NN(c2ccc(S(=O)(=O)O)cc2)C(=O)C1N=Nc1ccccc1 (stereo not given),AC50,SERPINA7 (gene 6906),27.3 µM (active)
Oc1ccc(-c2ccccc2)c(Cl)c1,AC50,SERPINA7 (gene 6906),15.4 µM (active)
COc1cc(O)c(C(=O)c2ccccc2)cc1S(=O)(=O)O,AC50,SERPINA7 (gene 6906),29.8 µM (active)
CCCCCCCOC(=O)c1ccc(O)cc1,AC50,SERPINA7 (gene 6906),10.6 µM (active)
CC(C)(C)NC(=O)[C@H]1CC[C@H]2[C@@H]3CC[C@H]4NC(=O)C=C[C@]4(C)[C@H]3CC[C@]12C,outcome,[9],inactive
same,outcome,[10],inactive
same,outcome,[11],inactive
CCCCCC[C@@H](O)C/C=C\CCCCCCCC(=O)OCC(O)CO (stereo not given in full),AC50,SERPINA7 (gene 6906),26.9 µM (active)
COC(=O)[C@H](Cc1ccccc1)NC(=O)[C@@H](N)CC(=O)O (H-Asp-Phe-OMe),outcome,[15],inactive
same,outcome,[12],inactive
same,outcome,[13],inactive
CC1(C)[C@@H]2CC[C@@]1(C)C(=O)C2,outcome,[16],inactive
same,outcome,[17],inactive
same,outcome,[18],inactive
same,outcome,[19],inactive
Cc1ccc(C)c(OCCCC(C)(C)C(=O)O)c1,AC50,SERPINA7 (gene 6906),27 µM (active)
